# Compound activity as filed in PubChem.
# DT40 TDP1 CPT: growth inhibition of DT40 Tdp1-/-;hTDP1 cells with camptothecin (screen for TDP1 inhibitors) | chicken DT40 Tdp1-/-;hTDP1 cells + 20 nM CPT, ATP luminescence, 48 h | Potency, µM (highest dose often 46.2 µM), most hits filed as inhibitors | 420,000 compounds, 12% hits | AID 686979; note: nearly all actives have a fitted effect of over 55% in size
#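 Chicken DT40 Tdp1-/- cells stably complemented with human TDP1 were seeded at 400 cells/well in medium containing 20 nM camptothecin, exposed to pin-transferred compounds, and grown at 37 °C for at least 48 hr. Viability was read as ATP luminescence.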
# HepG2 tox: kills HepG2 cells in TGF-b inhibitor counter-screen; HepG2 CAGA-GFP viability, ATP luminescence, 18 h; Potency, µM (series often up to 46.1 µM), most hits filed as cytotoxic; 410,000 compounds, 0.76% hits; AID 588856
#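 CellTiter-Glo luminescence gave cytotoxicity after 18 hours at 37 degrees C. The cells were HepG2 CAGA-GFP in 1% FBS DMEM, stimulated with 500 pg/mL TGF-beta after compound addition. %Activity was normalised to no-cell wells (complete cell-killing) and DMSO (no toxicity), and curves were fitted and classified.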
# TGFb inhibitor: TGF-b pathway inhibition | AID 588855 | Potency, µM (highest dose often 46.1 µM), usual class: inhibitors | HepG2 CAGA-GFP TGF-b/SMAD3 reporter, GFP fluorescence, 18 h; TGF-beta stimulated, 500 pg/mL final | 410,000 compounds, 1.2% hits; note: nearly all actives have a fitted effect of over 65% in size
#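 First, reporter cells (HEPG2 CAGA-GFP) rested 2 h at 37 degrees C. Next, compounds were pinned in and TGF-beta added to 500 pg/mL final. After 18 h, GFP was imaged per cell and summed per well.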
# IL1B secr inh: inflammasome signaling inhibition, IL-1 beta readout | THP-1 LPS/ATP IL-1B secretion, AlphaLISA, 16 h; hits give low values | activity change, % at 57.5 µM | 360,000 compounds, 4.7% hits | AID 743279; in the data active = activity change below about -50%; inconclusive = mostly about -30% to -49%
#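 THP-1 cells pretreated 1 hr with compounds (up to 57.5 uM final), then stimulated with LPS (250 ng/mL final) plus ATP (1.25 mM final); secreted IL-1B measured by AlphaLISA after 16 hr, decreased signal indicating inhibition.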
# TDP1 inh: TDP1 (human) enzyme inhibition. Q9NUW8. recombinant TDP1, AlphaScreen DNA substrate cleavage. Potency, µM (titrated, usually from 130 µM), most hits filed as inhibitors. 350,000 compounds, 0.28% hits. AID 485290; note: nearly all actives have a fitted effect of over 40% in size
# Target sequence (Q9NUW8 whole entry, looked up): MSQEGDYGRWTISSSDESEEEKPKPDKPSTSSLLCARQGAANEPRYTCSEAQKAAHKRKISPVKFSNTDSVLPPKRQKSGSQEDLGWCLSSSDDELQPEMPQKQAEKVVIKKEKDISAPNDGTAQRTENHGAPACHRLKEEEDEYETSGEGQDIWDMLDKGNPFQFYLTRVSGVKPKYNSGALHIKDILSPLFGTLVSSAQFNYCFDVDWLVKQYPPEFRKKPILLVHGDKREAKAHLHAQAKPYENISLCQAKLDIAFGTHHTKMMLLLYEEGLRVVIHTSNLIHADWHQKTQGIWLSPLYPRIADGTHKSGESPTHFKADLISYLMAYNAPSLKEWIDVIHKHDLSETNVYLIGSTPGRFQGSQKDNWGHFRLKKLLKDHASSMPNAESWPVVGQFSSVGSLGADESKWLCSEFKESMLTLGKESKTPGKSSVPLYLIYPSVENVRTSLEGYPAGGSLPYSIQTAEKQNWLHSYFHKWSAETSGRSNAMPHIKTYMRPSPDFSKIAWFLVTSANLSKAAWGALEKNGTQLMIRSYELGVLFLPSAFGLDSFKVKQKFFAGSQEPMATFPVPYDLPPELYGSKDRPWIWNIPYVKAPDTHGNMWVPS
#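 Recombinant human Tdp1 (E. coli-expressed, 1 nM final) preincubated with compounds 15 min at room temperature, then 5'-biotin/3'-phosphotyrosine-FITC DNA substrate (15 nM final) added for 5 min. AlphaScreen beads (10 ug/ml final) added 10 min; cleavage lowers signal.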
# DT40 TDP1 no CPT: qHTS for Inhibitors of human tyrosyl-DNA phosphodiesterase 1 (TDP1): qHTS in cells in absence of CPT; AID 686978, 2013; Potency, µM (doses to about 46.2 µM), usual class: inhibitors; 420,000 compounds, 15% hits; DT40 Tdp1-/- hTDP1 cells, no CPT, ATP luminescence, 48 h; note: nearly all actives have a fitted effect of over 55% in size
#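 Cells were dispensed at 400 per well, compounds added by pin tool, plates incubated ≥48 hr at 37 °C, then CellTiter-Glo added for 30 min at room temperature before luminescence reading. Line: DT40 Tdp1-/- complemented with hTDP1; camptothecin omitted.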
# Numbers stand for hits; 0 = inactive; ? = inconclusive; - = not tested or not shown. In the library only some 18% were active in any assay of this set; here they are far more common. Unless noted, calls come from the whole dose curve; as a rule, active = well fitted curve in the direction sought with a large enough effect; inconclusive = small, poorly fitted or top-dose-only effect, or another doubt; inactive = no such curve, though single readings can be large; an effect the other way counts as inactive or inconclusive.
SMILES,DT40 TDP1 CPT,HepG2 tox,TGFb inhibitor,IL1B secr inh,TDP1 inh,DT40 TDP1 no CPT
CCOc1ccc(NC(=O)c2cc(S(=O)(=O)N3CCOCC3)ccc2F)cc1,0,0,0,-,0,?
O=C(Nc1ccc(S(=O)(=O)N2CCOCC2)cc1)c1cccc([N+](=O)[O-])c1,?,0,0,0,-,0
CC1CCN(S(=O)(=O)c2ccc3ncn(CC(=O)N(C)Cc4ccccc4)c(=O)c3c2)CC1,0,0,0,0,0,0
COc1ccccc1C(=O)NNC(=O)CN(C)S(=O)(=O)c1ccc(Cl)cc1,0,0,0,0,-,0
COc1ccc(CCNC(=O)c2ccc3c(c2)c(C)c(C)n3Cc2ccccc2)c(OC)c1OC,23µM,0,0,-,0,?
O=C(NNc1ccccn1)C(c1ccccc1)c1ccccc1,0,0,0,0,0,0
CCOC(=O)C1=C(C)NC2=C(C(=O)CCC2)C1c1cccs1 (configuration not stated),0,0,0,0,0,0
O=C(CN(C(=O)c1ccc(Cl)cc1)C1CCCCC1)Nc1ccc(Cl)c([N+](=O)[O-])c1,16µM,0,?,?,0,15µM
CN(C)/C=C/C(=O)c1cc(N2CCOCC2)ccc1[N+](=O)[O-],0,0,0,0,0,0
CC(=O)NC(c1ccco1)c1cc(Cl)c2cccnc2c1O (configuration not stated),-,0,?,-,-,-
CC(C)CCNC(=O)Nc1ccc2c(c1)N(C)C(=O)c1ccccc1S2,14.6µM,0,22.4µM,-,0,16.4µM
CC(C)CN1CCCC2(CCN(C(=O)c3cccc(F)c3)CC2)C1,0,-,-,-,-,0
CC1CCCCN1C(=O)COC(=O)c1ccc(S(C)(=O)=O)c([N+](=O)[O-])c1 (configuration not stated),2.24µM,7.94µM,?,-,0,3.16µM
COc1ccc(S(=O)(=O)N2CCOCC2)cc1C(=O)Nc1ccc2c(c1)OCO2,0,0,0,0,0,0
O=C(N/N=C/c1ccc([N+](=O)[O-])cc1)c1ccc(COc2ccccc2-c2ccccc2)cc1,?,0,?,0,0,13µM
Cc1nc2ccccc2c(=O)n1/N=C/c1c(O)ccc2oc3c(c12)CCCC3,20.6µM,0,0,0,0,18.4µM
Cc1ccccc1NC(=O)CN(C)S(=O)(=O)c1cccs1,0,0,0,0,0,0
CC1Cc2ccccc2N1S(=O)(=O)c1cccc(C(=O)NNC(=O)c2ccccc2F)c1 (configuration not stated),0,0,0,0,0,?
Cc1ccnc(NC(=O)COc2ccc3oc4c(c3c2)CCCC4)c1,?,0,0,0,0,11.6µM
COc1ccc(NC(=O)N(Cc2ccc(C)cc2)Cc2ccccn2)c(OC)c1,25.9µM,0,?,0,-,?
COc1cccc(Nc2sc(C(=O)c3ccc(Cl)cc3)c(N)c2C(=O)NCCc2ccc(OC)c(OC)c2)c1,?,0,?,-,0,?
COc1ccc(S(=O)(=O)N2CCCCCC2)cc1NC(=O)Cc1n[nH]c(=O)c2ccccc12,0,0,?,0,?,0
CCCCC(NC(C)=O)c1nc2ccccc2n1CCCC (configuration not stated),4.1µM,0,0,0,0,2.1µM
O=S1(=O)c2c(F)cccc2OC(COc2ccccc2)CN1CCc1ccc(F)cc1 (configuration not stated),?,0,0,0,-,16.4µM
CC1=NN(c2ccc(Cl)cc2)C(=O)/C1=C\c1cccn1-c1ccc(S(N)(=O)=O)cc1,?,0,?,?,0,14.6µM
SMILES,DT40 TDP1 CPT,HepG2 tox,TGFb inhibitor,IL1B secr inh,TDP1 inh,DT40 TDP1 no CPT
Cc1ccc(Nc2cc(C)c3ccc(O)cc3n2)cc1C,18µM,10µM,?,0,0,18µM
C=C1C=C(C(F)F)n2ncc(C(=O)Nc3ccc(Br)cc3C(F)(F)F)c2N1,0,0,0,-,-,0
Cc1cc([N+](=O)[O-])nn1CC(=O)N/N=C/c1ccccc1Br,0,0,0,0,0,0
CC(C)c1cccc(-c2csc(C(C)(O)c3ccccc3)n2)c1 (configuration not stated),?,0,?,0,-,23µM
COc1ccc(NC(=O)c2nc(C)c(C3(C)CC(c4cccnc4)=NO3)s2)cc1 (configuration not stated),5.8µM,0,?,0,0,3.66µM
COc1ccc(C(c2c(C)[nH]n(C(N)=S)c2=O)C(C#N)C#N)cc1 (configuration not stated),23µM,0,?,0,0,?
COC(=O)c1sccc1NC(=O)CN(C)NS(=O)(=O)c1ccc(F)cc1,18µM,0,0,0,0,?
CN1CCN(c2ccc(S(=O)(=O)N3CCOCC3)cc2NC(=O)C2CCCCC2)CC1,0,0,0,0,-,0
COC(=O)c1cnc(Nc2nc(C(N)c3ccccc3Cl)cs2)nc1C(F)(F)F (configuration not stated),?,0,17.8µM,0,-,25.9µM
CCc1c(C(=O)Nc2ccc(S(=O)(=O)N3CCOCC3)cc2)csc1C,23µM,0,0,0,0,18µM
Cc1ccc(NC(=O)Nc2nc(-c3ccc(C)s3)cs2)cc1,?,0,?,0,0,12µM
O=[N+]([O-])c1ccc(N2CCN(S(=O)(=O)c3ccccc3)CC2)cc1NCc1ccco1,-,-,-,-,0,-
Cc1cc(OCCCN2CCC(C(O)(c3ccccc3)c3ccccc3)CC2)ccc1Br,5.8µM,-,-,-75,-,5.8µM
Cc1ccc(-n2c(C)cc(C(=O)COC(=O)C3=NNC(=O)CC3)c2C)cc1,16µM,0,0,0,0,?
CCOC(=O)c1sc(NC(=O)C2C3C=CC(C3)C2C(=O)O)nc1C (configuration not stated),0,0,0,0,79µM,0
COC(=O)[C@@H]1CCCN1Cc1ccc2c(c1)CN(Cc1ccc3c(c1)CCCN3C)CCO2,0,-,-,-,-,0
